Reference: PubChem BioAssay (Tox21)
Results filed as inconclusive are left out. Activity calls are given as the source filed them. Unless noted, calls come from the whole dose curve; as a rule, active = well fitted curve in the direction sought with a large enough effect in the repeat runs; inconclusive = weak or mixed curves; inactive = no such curve, though single readings can be large; an effect the other way counts as inactive or inconclusive.

Experiments:
[1] = qHTS assay to identify small molecule that activate the aryl hydrocarbon receptor (AhR) signaling pathway - cell viability counter screen (AID 743086);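 note: HepG2 liver cells carrying the AhR DRE luciferase reporter; series mostly up to about 70 µM; nearly all actives have a fitted effect of over 45% in size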
How it was run: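 Cytotoxicity counter screen: CellTiter-Fluor signal (30 min, 37 C) in 4000 HepG2 cells/well carrying the DRE-luciferase reporter, following 24 h compound exposure at 37 C.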

[2] = qHTS assay to identify small molecule antagonists of the peroxisome proliferator-activated receptor gamma (PPARg) signaling pathway - cell viability counter screen (AID 743194); note: nearly all actives have a fitted effect of over 55% in size
How it was run: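 Viability was measured as CellTiter-Glo luminescence in GeneBLAzer PPARg UAS-bla HEK293H cells. These cells had been exposed 17 h at 37 C to compounds together with rosiglitazone at 50 nM final, with the beta-lactamase readout taken in the same wells.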

[3] = qHTS assay for small molecule agonists of the antioxidant response element (ARE) signaling pathway (AID 743202; active = well fitted activation curve with a large enough effect in the signal ratio in the repeat runs, not every such curve was filed as active; the % refers to the signal ratio)
How it was run: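 Quantitative high-throughput format in HepG2 cells bearing an integrated ARE-beta-lactamase reporter. Compound exposure lasted 16 h at 37 C, and fluorescence was read 2 h after adding LiveBLAzer B/G substrate at room temperature.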

[4] = qHTS assay for small molecule agonists of the antioxidant response element (ARE) signaling pathway - cell viability counter screen (AID 743203; calls by dose curve; note: nearly all actives have a fitted effect of over 55% in size)
How it was run: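 Compounds in DMSO were pinned onto ARE-bla HepG2 cells plated 5 hrs earlier at 2,000 cells/well. Sixteen hours later at 37C/5% CO2, CellTiter-Glo was added and luminescence measured after 30 min at room temperature.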

[5] = qHTS assay for small molecule activators of the heat shock response signaling pathway - cell viability counter screen (AID 743209); note: nearly all actives have a fitted effect of over 50% in size
How it was run: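 Counter screen for cytotoxicity in HeLa HSE-bla reporter cells. Treatment was 5 h at 37 C; viability was detected by luminescent ATP assay (CellTiter-Glo) in the same wells as the beta-lactamase read.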

[6] = qHTS assay for small molecule activators of the heat shock response signaling pathway (AID 743210; active = well fitted activation curve with a large enough effect in the signal ratio in the repeat runs, with a control signal flat, not every such curve was filed as active; the % refers to the signal ratio;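 note: HeLa cells with beta-lactamase reporter driven by heat shock elements; series mostly up to about 63 µM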)
How it was run: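 HeLa HSE-bla cells, overnight plating; cpd in DMSO 5 h, 37 C; LiveBLAzer B/G FRET substrate 2.5 h RT; fluorescence intensity read.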

[7] = qHTS assay to identify small molecule agonists of the peroxisome proliferator-activated receptor delta (PPARd) signaling pathway - cell viability counter screen (AID 743211); note: nearly all actives have a fitted effect of over 55% in size
How it was run: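 Tox21 library compounds, delivered in DMSO, were incubated 17 h with PPARd-bla HEK293H cells; cytotoxicity was taken from CellTiter-Glo luminescence read 30 min after reagent addition.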

[8] = molecular target: Peroxisome proliferator-activated receptor delta (Homo sapiens) (UniProt Q03181); test: qHTS assay to identify small molecule agonists of the peroxisome proliferator-activated receptor delta (PPARd) signaling pathway (AID 743212; calls by dose curve)
How it was run: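 HEK293H PPARd-bla cells; 5 h preincubation 37 C/5% CO2; compound (DMSO) 37 C; LiveBLAzer B/G FRET substrate 2 h RT; fluorescence intensity.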

[9] = molecular target: Peroxisome proliferator-activated receptor delta (Homo sapiens) (UniProt Q03181); test: qHTS assay to identify small molecule antagonists of the peroxisome proliferator-activated receptor delta (PPARd) signaling pathway (AID 743215; active = well fitted inhibition curve with a large enough effect in the signal ratio in the repeat runs, not every such curve was filed as active; the % refers to the signal ratio;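 note: cells stimulated with agonist L165041 at 300 nM final during compound exposure; series mostly up to about 62 µM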)
How it was run: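 With L165041 present at 300 nM final, compounds were incubated 17 h at 37 C on PPARd UAS-bla HEK293H cells. A FRET-based beta-lactamase substrate was then applied for 2 h at room temperature and fluorescence intensity recorded.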

[10] = molecular target: Bile acid receptor (Homo sapiens) (UniProt Q96RI1); test: qHTS assay to identify small molecule agonists of the farnesoid-X-receptor (FXR) signaling pathway (AID 743220; active = well fitted activation curve with a large enough effect in the signal ratio in the repeat runs, not every such curve was filed as active; the % refers to the signal ratio)
How it was run: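 Beta-lactamase reporter under UAS control in GeneBLAzer FXR HEK 293T cells (5000/well) measured with LiveBLAzer FRET substrate after 2 h at room temperature. Compound exposure lasted 16 h at 37C.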

[11] = qHTS assay to identify small molecule antagonists of the farnesoid-X-receptor (FXR) signaling pathway - cell viability counter screen (AID 743221; active = well fitted cell-killing curve with a large enough effect in the repeat runs, not every such curve was filed as active; note: nearly all actives have a fitted effect of over 50% in size)
How it was run: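 Cytotoxicity is taken from ATP luminescence (CellTiter-Glo, 30 min, room temperature) in FXR-bla HEK 293T cells previously incubated 16 h at 37 C with compound and chenodeoxycholic acid at 50 uM final.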

[12] = molecular target: Vitamin D3 receptor (Homo sapiens) (UniProt P11473); test: qHTS assay to identify small molecule agonists of the vitamin D receptor (VDR) signaling pathway (AID 743222; calls by dose curve)
How it was run: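 VDR-bla cells were seeded, left 4 h, treated with compounds in DMSO for 16 h, incubated 2 h at RT with B/G FRET substrate, and read for fluorescence.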

[13] = molecular target: Vitamin D3 receptor (Homo sapiens) (UniProt P11473); test: qHTS assay to identify small molecule antagonists of the vitamin D receptor (VDR) signaling pathway (AID 743223; active = well fitted inhibition curve with a large enough effect in the signal ratio in the repeat runs, not every such curve was filed as active; the % refers to the signal ratio)
How it was run: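 Quantitative HTS in VDR-bla reporter cells stimulated with 1alpha,25-dihydroxyvitamin D3, 3 nM final. Compound exposure 16 h, 37C, 5% CO2. Read-out: beta-lactamase FRET substrate fluorescence, 2 h RT.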

[14] = qHTS assay to identify small molecule agonists of the vitamin D receptor (VDR) signaling pathway - cell viability counter screen (AID 743224); note: series mostly up to about 63 µM; nearly all actives have a fitted effect of over 50% in size
How it was run: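 Here cell health was gauged by luminescent ATP detection (CellTiter-Glo, 30 min RT) in VDR-bla cells that had been incubated with test compounds for 16 h at 37C and 5% CO2.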

[15] = qHTS assay to identify small molecule antagonists of the vitamin D receptor (VDR) signaling pathway - cell viability counter screen (AID 743225); note: nearly all actives have a fitted effect of over 50% in size
How it was run: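 Same-well multiplex: following 16 h treatment of HEK 293T cells carrying a UAS-driven beta-lactamase reporter with compound and agonist (3 nM final), and a 2 h FRET substrate step, CellTiter-Glo was added and luminescence read after 30 min.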

[16] = molecular target: Peroxisome proliferator-activated receptor gamma (Homo sapiens) (UniProt P37231); test: qHTS assay to identify small molecule antagonists of the peroxisome proliferator-activated receptor gamma (PPARg) signaling pathway (AID 743191; calls by dose curve; note: series mostly up to about 63 µM; nearly all actives have a fitted effect of over 30% in size)
How it was run: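 Beta-lactamase reporter under UAS control in HEK293H PPARg-bla cells; compound treatment 17 h at 37C. Read-out: fluorescence intensity after 1 h room-temperature incubation with LiveBLAzer B/G FRET substrate.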

[17] = qHTS assay to identify small molecule agonists of the farnesoid-X-receptor (FXR) signaling pathway - cell viability counter screen (AID 743218); note: nearly all actives have a fitted effect of over 45% in size
How it was run: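 After 16 h at 37 C with test compounds, FXR-bla HEK 293T cells were given LiveBLAzer B/G substrate for 2 h at RT and then CellTiter-Glo; luminescence was taken after 30 min.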

[18] = qHTS assay to identify small molecule antagonists of the peroxisome proliferator-activated receptor delta (PPARd) signaling pathway - cell viability counter screen (AID 743213); note: nearly all actives have a fitted effect of over 50% in size
How it was run: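 PPARd-bla HEK293H cells (3000/well) got compound plus 300 nM L165041 agonist for 17 h at 37 C. Viability in the same wells came from CellTiter-Glo luminescence after 30 min at room temperature.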

[19] = molecular target: Bile acid receptor (Homo sapiens) (UniProt Q96RI1); test: qHTS assay to identify small molecule antagonists of the farnesoid-X-receptor (FXR) signaling pathway (AID 743217; active = well fitted inhibition curve with a large enough effect in the signal ratio in the repeat runs, not every such curve was filed as active; the % refers to the signal ratio)
How it was run: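 In this cell-based antagonist screen, inhibition of CDCA-driven (50 uM final) UAS-beta-lactamase expression in HEK 293T cells was measured by FRET fluorescence following 16 h compound exposure at 37 °C.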

[20] = molecular target: Peroxisome proliferator-activated receptor gamma (Homo sapiens) (UniProt P37231); test: qHTS assay to identify small molecule agonists of the peroxisome proliferator-activated receptor gamma (PPARg) signaling pathway (AID 743094; active = well fitted activation curve with a large enough effect in the signal ratio in the repeat runs, not every such curve was filed as active; the % refers to the signal ratio)
How it was run: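 Following 5 h plating at 37C, PPARg-bla HEK293H cells receive compound or DMSO for 17 h; fluorescence intensity is recorded after LiveBLAzer B/G loading for 1 h at room temperature.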

Measured: Potency

Vitamin D3 receptor (Homo sapiens), sequence (P11473 whole entry, looked up): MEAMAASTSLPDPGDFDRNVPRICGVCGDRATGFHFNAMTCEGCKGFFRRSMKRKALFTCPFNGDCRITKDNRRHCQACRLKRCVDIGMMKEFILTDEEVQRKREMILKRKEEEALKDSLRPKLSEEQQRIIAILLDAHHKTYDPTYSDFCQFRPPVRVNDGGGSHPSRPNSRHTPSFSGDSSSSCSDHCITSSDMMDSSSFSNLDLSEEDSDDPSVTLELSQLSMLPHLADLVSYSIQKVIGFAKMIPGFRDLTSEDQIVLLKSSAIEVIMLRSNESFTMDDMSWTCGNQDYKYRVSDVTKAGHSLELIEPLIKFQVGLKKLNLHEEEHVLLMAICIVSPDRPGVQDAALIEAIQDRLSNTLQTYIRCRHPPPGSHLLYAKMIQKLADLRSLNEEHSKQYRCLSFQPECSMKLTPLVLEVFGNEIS
Bile acid receptor (Homo sapiens), sequence (Q96RI1 whole entry, looked up): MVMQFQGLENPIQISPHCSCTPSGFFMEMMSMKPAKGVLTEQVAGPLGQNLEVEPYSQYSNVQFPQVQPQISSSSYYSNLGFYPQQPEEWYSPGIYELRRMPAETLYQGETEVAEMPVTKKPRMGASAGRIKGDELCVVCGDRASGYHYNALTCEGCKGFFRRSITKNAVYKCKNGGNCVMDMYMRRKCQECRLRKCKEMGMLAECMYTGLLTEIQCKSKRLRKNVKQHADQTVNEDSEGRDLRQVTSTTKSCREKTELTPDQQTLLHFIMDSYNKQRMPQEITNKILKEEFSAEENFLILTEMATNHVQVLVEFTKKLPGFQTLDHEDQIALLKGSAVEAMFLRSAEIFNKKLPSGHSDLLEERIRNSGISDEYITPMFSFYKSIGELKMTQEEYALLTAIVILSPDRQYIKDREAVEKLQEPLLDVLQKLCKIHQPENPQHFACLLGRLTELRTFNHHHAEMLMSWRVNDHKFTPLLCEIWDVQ
Peroxisome proliferator-activated receptor delta (Homo sapiens), sequence (Q03181 whole entry, looked up): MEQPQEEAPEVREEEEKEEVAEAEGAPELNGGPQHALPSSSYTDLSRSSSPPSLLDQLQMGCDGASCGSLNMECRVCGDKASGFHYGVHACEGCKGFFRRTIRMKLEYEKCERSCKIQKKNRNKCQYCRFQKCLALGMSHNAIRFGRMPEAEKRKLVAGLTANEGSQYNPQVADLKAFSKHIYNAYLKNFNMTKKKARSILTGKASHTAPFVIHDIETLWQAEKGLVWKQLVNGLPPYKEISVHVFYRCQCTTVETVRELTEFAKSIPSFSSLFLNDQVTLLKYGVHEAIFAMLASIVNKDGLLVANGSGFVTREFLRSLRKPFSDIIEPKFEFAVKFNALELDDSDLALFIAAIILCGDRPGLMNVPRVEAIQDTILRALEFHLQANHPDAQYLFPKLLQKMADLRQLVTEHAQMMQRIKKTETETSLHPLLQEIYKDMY
Peroxisome proliferator-activated receptor gamma (Homo sapiens), sequence (P37231 whole entry, looked up): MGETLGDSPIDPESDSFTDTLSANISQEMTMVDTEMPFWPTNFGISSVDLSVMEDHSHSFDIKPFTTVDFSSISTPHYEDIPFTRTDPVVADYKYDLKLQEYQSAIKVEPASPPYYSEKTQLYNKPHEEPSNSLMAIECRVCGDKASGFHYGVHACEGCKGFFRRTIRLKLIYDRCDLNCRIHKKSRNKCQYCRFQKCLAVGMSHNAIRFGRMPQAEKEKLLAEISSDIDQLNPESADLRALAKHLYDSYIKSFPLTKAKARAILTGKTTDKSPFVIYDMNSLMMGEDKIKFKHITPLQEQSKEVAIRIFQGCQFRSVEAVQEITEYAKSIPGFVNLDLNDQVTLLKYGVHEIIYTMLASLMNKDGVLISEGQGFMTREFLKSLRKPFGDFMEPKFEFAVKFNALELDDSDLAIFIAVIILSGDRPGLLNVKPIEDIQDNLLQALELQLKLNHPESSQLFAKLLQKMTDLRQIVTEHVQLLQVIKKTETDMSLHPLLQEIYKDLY

Nc1cnn([C@@H]2O[C@H](CO)[C@@H](O)[C@H]2O)c(=O)n1
inactive: [1] | [2] | [3] | [4] | [5] | [6] | [7] | [8] | [9] | [10] | [11] | [12] | [13] | [14] | [15]

CCC(C)N(C)C(=O)c1cc2ccccc2c(-c2ccccc2Cl)n1 (centres undefined)
inactive: [1] | [16] | [2] | [4] | [5] | [6] | [7] | [8] | [9] | [17] | [11] | [14] | [15]

CC/C(=C\C(=N/O)C(N)=O)C(C)[N+](=O)[O-] (centres undefined)
inactive: [1] | [16] | [2] | [4] | [5] | [7] | [18] | [17] | [11] | [12] | [14] | [15]

CCCCC(CC)COCCCN (centres undefined)
inactive: [1] | [2] | [3] | [4] | [5] | [7] | [8] | [9] | [19] | [14] | [15]

CC(C)(C)c1ccc(OCC2CO2)cc1 (centres undefined)
inactive: [1] | [2] | [3] | [4] | [5] | [7] | [17] | [11] | [12] | [13] | [14] | [15]

CC(C)CCCCCCOC(=O)c1ccc(C(=O)OCCCCCCC(C)C)c(C(=O)OCCCCCCC(C)C)c1
inactive: [1] | [20] | [2] | [4] | [5] | [7] | [18] | [9] | [17] | [11] | [12] | [13] | [14] | [15]

CCOC(=O)C1=NN(c2ccccc2)C(=O)C1
inactive: [1] | [16] | [2] | [3] | [5] | [6] | [8] | [18] | [9] | [19] | [17] | [10] | [11] | [12] | [13] | [14]

O=C(O)COC(=O)Cc1ccccc1Nc1c(Cl)cccc1Cl
inactive: [1] | [2] | [3] | [4] | [5] | [6] | [7] | [8] | [18] | [9] | [17] | [12] | [13] | [14] | [15]

CC(C)CC=O
inactive: [1] | [20] | [3] | [4] | [5] | [6] | [7] | [8] | [18] | [19] | [17] | [10] | [12] | [14]

CC(C)c1ccc2c(C(C)C)cc(C(C)C)c(S(=O)(=O)O)c2c1
inactive: [1] | [20] | [2] | [5] | [6] | [7] | [8] | [18] | [9] | [19] | [17] | [10] | [11] | [12] | [14] | [15]

O=C(NS(=O)(=O)/C=C/c1cccs1)c1ccc(F)cc1Br
inactive: [1] | [16] | [2] | [4] | [5] | [6] | [7] | [8] | [18] | [19] | [17] | [10] | [12] | [13] | [14] | [15]
